These results are taken from PubChem BioAssay (Tox21).

Each structure is given as a SMILES string. “And” between values parts separate entries of the source, which are not always exact repeats. Equal entries are not always repeated. Results filed as inconclusive are left out. A structure can be active in one record and inactive in another. The source made the active and inactive calls. Unless noted, the call rests on the fitted dose curve; in most records, active means well fitted curve in the direction sought with a large enough effect in the repeat runs; inconclusive means weak or mixed curves; inactive means no such curve, though single readings can be large; an effect the other way counts as inactive or inconclusive.

The nature of assay [1]: qHTS assay to identify small molecule agonists of the peroxisome proliferator-activated receptor delta (PPARd) signaling pathway - cell viability counter screen (AID 743211). Further: nearly all actives have a fitted effect of over 55% in size. Further: potency means the concentration at half of the fitted maximal effect. Summed up: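 In the same wells used for beta-lactamase reporter measurement, cytotoxicity is scored by CellTiter-Glo. HEK293H PPARd-bla cells receive compound for 17 h at 37C following a 5 h settling period.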
On the technique in general: In qHTS, concentration-response curves come from the screen itself.

In assay [2] the target is Peroxisome proliferator-activated receptor delta (Homo sapiens) (UniProt Q03181). The assay can be described thus: qHTS assay to identify small molecule agonists of the peroxisome proliferator-activated receptor delta (PPARd) signaling pathway (AID 743212; calls by dose curve). Summed up: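 Read-out: beta-lactamase FRET fluorescence after 2 h room-temperature incubation with LiveBLAzer B/G substrate. Cells were HEK293H carrying a UAS-bla reporter for PPARd, treated at 37 C with DMSO-dissolved compounds.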
Sequence of Peroxisome proliferator-activated receptor delta (Homo sapiens) (Q03181 whole entry, looked up): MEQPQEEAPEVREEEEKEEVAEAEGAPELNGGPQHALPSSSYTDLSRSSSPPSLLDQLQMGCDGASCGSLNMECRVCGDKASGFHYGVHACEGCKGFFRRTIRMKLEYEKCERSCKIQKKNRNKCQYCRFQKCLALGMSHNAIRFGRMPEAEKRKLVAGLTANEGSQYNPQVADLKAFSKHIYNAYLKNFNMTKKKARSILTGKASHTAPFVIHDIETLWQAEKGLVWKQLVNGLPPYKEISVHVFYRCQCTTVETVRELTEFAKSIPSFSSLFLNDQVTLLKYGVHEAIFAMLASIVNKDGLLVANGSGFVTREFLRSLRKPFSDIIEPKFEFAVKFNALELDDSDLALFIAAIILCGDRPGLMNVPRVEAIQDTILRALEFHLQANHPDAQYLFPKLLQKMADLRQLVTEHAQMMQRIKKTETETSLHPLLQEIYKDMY

Assay [3] is described as follows: qHTS assay to identify small molecule antagonists of the peroxisome proliferator-activated receptor delta (PPARd) signaling pathway - cell viability counter screen (AID 743213). Further: nearly all actives have a fitted effect of over 50% in size. Further: potency means the concentration at half of the fitted maximal effect. An outline of the steps: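 Luminescence from CellTiter-Glo, added after the bla read and incubated 30 min at room temperature, gives viability of HEK293H PPARd-bla cells exposed to compounds for 17 h at 37 C with 300 nM L165041.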

Assay [4] in a line: qHTS assay to identify small molecule agonists of the farnesoid-X-receptor (FXR) signaling pathway - cell viability counter screen (AID 743218). Further: nearly all actives have a fitted effect of over 45% in size. Further: potency means the concentration at half of the fitted maximal effect. Summed up:
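Readout: CellTiter-Glo luminescence, 30 min RT, multiplexed after the FXR-bla FRET reading. HEK 293T FXR-UAS-bla cells received compound 5 h post-plating and were incubated 16 h at 37 C.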

For assay [5], the target named is Vitamin D3 receptor (Homo sapiens) (UniProt P11473). The assay can be described thus: qHTS assay to identify small molecule agonists of the vitamin D receptor (VDR) signaling pathway (AID 743222; calls by dose curve). Summed up: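 Following 4 h attachment at 37C, VDR-bla cells (2,000 per well) received DMSO-dissolved compounds or controls. After 16 h incubation, LiveBLAzer B/G FRET substrate was added and fluorescence read 2 h later at room temperature.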
Sequence of Vitamin D3 receptor (Homo sapiens) (P11473 whole entry, looked up): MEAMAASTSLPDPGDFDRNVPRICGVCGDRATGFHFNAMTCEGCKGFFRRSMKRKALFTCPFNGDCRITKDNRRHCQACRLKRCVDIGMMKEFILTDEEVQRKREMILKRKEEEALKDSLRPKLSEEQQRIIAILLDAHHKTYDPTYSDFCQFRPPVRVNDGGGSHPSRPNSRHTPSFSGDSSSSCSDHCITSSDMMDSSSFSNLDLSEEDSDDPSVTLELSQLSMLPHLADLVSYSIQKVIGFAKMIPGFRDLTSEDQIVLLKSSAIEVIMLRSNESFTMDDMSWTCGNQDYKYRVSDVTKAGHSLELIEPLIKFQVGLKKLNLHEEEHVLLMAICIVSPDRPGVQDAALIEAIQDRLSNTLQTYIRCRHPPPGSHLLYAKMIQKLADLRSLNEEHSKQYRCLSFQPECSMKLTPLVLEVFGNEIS

For assay [6] the target is unchanged. The assay can be described thus: qHTS assay to identify small molecule antagonists of the vitamin D receptor (VDR) signaling pathway (AID 743223; active means well fitted inhibition curve with a large enough effect in the signal ratio in the repeat runs, not every such curve was filed as active; the % refers to the signal ratio). An outline of the steps:
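Inhibition of agonist-driven VDR signalling is scored in VDR-bla cells: 3 nM final 1alpha,25-dihydroxyvitamin D3 plus compound, 16 h at 37C, then beta-lactamase detection by FRET substrate fluorescence after 2 h.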

A short description of assay [7]: qHTS assay to identify small molecule agonists of the vitamin D receptor (VDR) signaling pathway - cell viability counter screen (AID 743224). Further: nearly all actives have a fitted effect of over 50% in size. Further: potency means the concentration at half of the fitted maximal effect. An outline of the steps: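 In parallel with the bla FRET readout, cytotoxicity toward VDR-bla cells after 16 h compound exposure was assessed by CellTiter-Glo, with luminescence recorded after a 30 min room-temperature incubation.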

The nature of assay [8]: qHTS assay to identify small molecule antagonists of the vitamin D receptor (VDR) signaling pathway - cell viability counter screen (AID 743225). Further: nearly all actives have a fitted effect of over 50% in size. Further: potency means the concentration at half of the fitted maximal effect. An outline of the steps: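 Compounds were pinned onto VDR-bla HEK 293T cells together with 1-alpha,25-dihydroxyvitamin D3 at 3 nM final. After 16 h at 37C and 5% CO2 plus the reporter readout, cell viability was measured by CellTiter-Glo luminescence (30 min, room temperature).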

Assay [9] can be described thus: qHTS assay to identify small molecule agonists of the endoplasmic reticulum stress response signaling pathway - cell viability counter screen (AID 1159517; calls by dose curve; further: nearly all actives have a fitted effect of over 50% in size; further: potency means the concentration at half of the fitted maximal effect). Summed up: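 Steps: seed 1,500 ESRE-bla HeLa cells per well; incubate overnight at 37 C, 5% CO2; add compounds in DMSO for 5 hr; run FRET substrate 2 hr RT; add CellTiter-Glo, wait 30 min, read luminescence.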

Assay [10] can be described thus: qHTS assay to identify small molecule antagonists of the retinoid-related orphan receptor gamma (ROR-gamma) signaling pathway - cell viability counter screen (AID 1159520). Further: nearly all actives have a fitted effect of over 50% in size. Further: potency means the concentration at half of the fitted maximal effect. Summed up:
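Tet-on ROR gamma CHO cells were given compounds for 2 hr, then doxycycline hyclate at 1 uM final, and incubated 16 hr at 37 C. Viability was measured as ATP content by CellTiter-Glo luminescence.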

Assay [11] in a line: qHTS assay to identify small molecule agonists of the AP-1 signaling pathway - cell viability counter screen (AID 1159525; calls by dose curve; further: nearly all actives have a fitted effect of over 55% in size; further: potency means the concentration at half of the fitted maximal effect). An outline of the steps:
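Same-well cytotoxicity counter screen of the Tox21 10K library in ME-180 cells. The readout is ATP-dependent luminescence after 5 h compound treatment. Data are normalised to DMSO and tetra n-octyl ammonium bromide controls.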

Assay [12] is described as follows: qHTS assay to identify small molecule antagonists of the farnesoid-X-receptor (FXR) signaling pathway - cell viability counter screen (AID 743221; active means well fitted cell-killing curve with a large enough effect in the repeat runs, not every such curve was filed as active; further: nearly all actives have a fitted effect of over 50% in size; further: potency means the concentration at half of the fitted maximal effect). An outline of the steps:
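Here viability was scored by luminescence after CellTiter-Glo addition to wells already read for beta-lactamase. Prior treatment: compound plus CDCA (50 uM final), 16 h, 37 C, HEK 293T FXR-bla cells.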

Assay [13] in a line: qHTS assay to identify small molecule agonists of the endoplasmic reticulum stress response signaling pathway (AID 1159516; active means well fitted activation curve with a large enough effect in the signal ratio in the repeat runs, not every such curve was filed as active; the % refers to the signal ratio). An outline of the steps: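 Beta-lactamase expression from the ER stress response element in HeLa reporter cells is quantified with the LiveBLAzer B/G FRET substrate, read at 405 nm excitation after 2 hr at room temperature, following 5 hr compound treatment at 37 C.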

Assay [14] is described as follows: qHTS assay to identify small molecule agonists of the AP-1 signaling pathway (AID 1159526; calls by dose curve).
In assay [15] the target is Retinoic acid receptor RXR-alpha (Homo sapiens) (UniProt P19793). Kind of assay: qHTS assay to identify small molecule agonists of the RXR signaling pathway (AID 1159527; calls by dose curve; further: nearly all actives have a fitted effect of over 35% in size). Summed up: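 Using 9-cis retinoic acid as the reference agonist, chemicals were tested in HEK 293T cells […] for 16 hr; substrate loading lasted 2 hr at room temperature.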
Sequence of Retinoic acid receptor RXR-alpha (Homo sapiens) (P19793 whole entry, looked up): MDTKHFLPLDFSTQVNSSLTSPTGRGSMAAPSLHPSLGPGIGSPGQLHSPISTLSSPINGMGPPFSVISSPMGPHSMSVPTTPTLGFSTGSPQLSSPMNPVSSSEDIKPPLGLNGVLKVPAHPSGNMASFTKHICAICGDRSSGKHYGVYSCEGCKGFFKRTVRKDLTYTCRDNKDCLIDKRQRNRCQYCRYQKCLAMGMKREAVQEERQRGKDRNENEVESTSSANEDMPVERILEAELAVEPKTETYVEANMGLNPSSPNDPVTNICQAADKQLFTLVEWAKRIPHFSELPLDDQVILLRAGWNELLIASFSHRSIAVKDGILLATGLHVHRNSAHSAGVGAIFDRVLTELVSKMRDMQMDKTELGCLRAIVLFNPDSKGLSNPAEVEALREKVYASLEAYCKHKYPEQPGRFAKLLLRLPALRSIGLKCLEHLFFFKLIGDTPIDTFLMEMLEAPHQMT

The target in assay [16] is Bile acid receptor (Homo sapiens) (UniProt Q96RI1). The assay can be described thus: qHTS assay to identify small molecule antagonists of the farnesoid-X-receptor (FXR) signaling pathway (AID 743217; active means well fitted inhibition curve with a large enough effect in the signal ratio in the repeat runs, not every such curve was filed as active; the % refers to the signal ratio). An outline of the steps:
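FRET fluorescence after 2 h room-temperature LiveBLAzer loading gives the readout. Prior step: FXR-bla HEK 293T cells, seeded and incubated 5 h, received test compounds plus 50 uM final CDCA for 16 h at 37 °C.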

Assay [17] addresses Nuclear receptor ROR-gamma (Homo sapiens) (UniProt P51449). The assay can be described thus: qHTS assay to identify small molecule antagonists of the retinoid-related orphan receptor gamma (ROR-gamma) signaling pathway (AID 1159521; further: nearly all actives have a fitted effect of over 50% in size; further: potency means the concentration at half of the fitted maximal effect). Summed up:
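Test compounds were applied to Tet-on RORγ CHO cells 2 h ahead of doxycycline hyclate (1 uM final). Luciferase reporter activity was quantified by luminescence after 16 h at 37 C and 5% CO2.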

In assay [18] the target is Bile acid receptor (Homo sapiens) (UniProt Q96RI1). Kind of assay: qHTS assay to identify small molecule agonists of the farnesoid-X-receptor (FXR) signaling pathway (AID 743220; active means well fitted activation curve with a large enough effect in the signal ratio in the repeat runs, not every such curve was filed as active; the % refers to the signal ratio). An outline of the steps:
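FXR-UAS-bla HEK 293T cells carrying a UAS-driven beta-lactamase reporter were plated for 5 h at 37C/5% CO2, then exposed to DMSO-dissolved Tox21 10K compounds for 16 h at 37C. A LiveBLAzer B/G FRET substrate was loaded for 2 h at room temperature before fluorescence reading.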

In assay [19] the target is Peroxisome proliferator-activated receptor delta (Homo sapiens) (UniProt Q03181). The assay can be described thus: qHTS assay to identify small molecule antagonists of the peroxisome proliferator-activated receptor delta (PPARd) signaling pathway (AID 743215; active means well fitted inhibition curve with a large enough effect in the signal ratio in the repeat runs, not every such curve was filed as active; the % refers to the signal ratio;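 further: cells stimulated with agonist L165041 at 300 nM final during compound exposure; series mostly up to about 62 µM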). Summed up:
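Fluorescence from cleaved LiveBLAzer B/G FRET substrate (2 h, room temperature) reports PPARd-driven beta-lactamase in HEK293H UAS-bla cells. Cells had been treated 17 h at 37 C with compound plus 300 nM final L165041.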

Sequence of Bile acid receptor (Homo sapiens) (Q96RI1 whole entry, looked up): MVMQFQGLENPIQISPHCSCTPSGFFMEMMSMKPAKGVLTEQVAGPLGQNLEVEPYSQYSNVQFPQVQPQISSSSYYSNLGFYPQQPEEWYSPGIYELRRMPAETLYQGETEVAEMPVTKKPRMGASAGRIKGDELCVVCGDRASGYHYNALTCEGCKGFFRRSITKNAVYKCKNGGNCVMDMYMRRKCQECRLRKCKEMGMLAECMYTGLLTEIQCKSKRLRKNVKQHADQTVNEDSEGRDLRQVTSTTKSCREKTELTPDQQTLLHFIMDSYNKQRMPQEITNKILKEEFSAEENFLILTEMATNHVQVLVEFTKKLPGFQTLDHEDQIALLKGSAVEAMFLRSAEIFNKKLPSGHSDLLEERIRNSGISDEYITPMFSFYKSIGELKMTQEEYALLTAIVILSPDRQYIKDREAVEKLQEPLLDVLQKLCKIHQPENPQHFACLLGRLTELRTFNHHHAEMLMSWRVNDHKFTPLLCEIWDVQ

Regarding `ClC1=C(Cl)[C@]2(Cl)[C@H]3[C@H]([C@@H]4C=C[C@H]3C4)[C@@]1(Cl)C2(Cl)Cl`, the Potency result in [1] is “inactive and 15.5 µM (active)”; in [4], 38900 nM (active); in assay [7] it was “inactive and 54.9 µM (active)”; in assay [9], 21.8 µM (active) and 49 µM (active); in assay [10], 61000 nM (active); in assay [11], 38900 nM (active). Further, the Potency result in [2], in assay [3], in [5], in assay [6] and in [8] was “inactive” throughout.

With `CCCCn1cc[n+](C)c1` (tested in a mixture with another compound), the Potency entry in assay [1], in [12], in [8], in assay [13], in assay [9] and in assay [10] was “inactive” each time. Besides, the Potency entry in assay [11], in assay [14] and in assay [15] was “inactive” in each case.

As for `Brc1cccc(-c2ccccc2)c1`, the Potency entry in [1], in assay [3], in [16], in assay [12], in [5] and in assay [6] was “inactive” throughout. For the same molecule, the Potency entry in assay [7], in assay [9], in assay [10], in assay [17], in assay [11] and in assay [14] was “inactive” each time.

As for `CCC(OC(C)=O)C(CC(C)NC)(c1ccccc1)c1ccccc1` (stereo not drawn), the Potency was 15500 nM (active) in [1], 30900 nM (active) in [3], 61600 nM (active) in [4] and 44000 nM (active) in [8]. Moreover, the Potency entry in assay [18], in assay [5], in assay [13], in assay [9] and in assay [11] was “inactive” throughout.

In the case of `ClCBr`, the Potency entry in [1], in assay [2], in [19], in [16], in assay [4] and in assay [12] was “inactive” in each case. Further, the Potency entry in [5], in assay [7], in [8], in assay [13], in [9] and in [11] was “inactive” in each case. In addition, the Potency entry in assay [14] and in assay [15] was “inactive” in each case.

As for `O.O.O.O.O.O.O.O=S(=O)([O-])[O-].[Co+2]`, the Potency entry in assay [3], in assay [12], in assay [8], in [13], in assay [9] and in assay [11] was “inactive” each time. Besides, the Potency entry in assay [14] and in assay [15] was “inactive” each time.

In the case of `COc1ccc(Cc2nccc3cc(OC)c(OC)cc23)cc1OC`, the Potency entry in [1], in assay [2], in assay [3], in [12], in assay [7] and in assay [8] was “inactive” in each case. The Potency result in assay [13], in assay [9], in assay [11] and in assay [14] was “inactive” in each case. Also, in assay [17], the Potency is 4220 nM (active).

With `CC(=O)[O-].CC(=O)[O-].[Co+2]`, the Potency entry in assay [1], in assay [3], in [12], in [8], in assay [13] and in [11] was “inactive” in each case. In addition, the Potency entry in [14] is “inactive”.

With `COP(=S)(OC)Oc1nc(Cl)c(Cl)cc1Cl`, the Potency result in assay [1], in [16], in assay [4], in assay [18], in [12] and in [7] was “inactive” each time. For the same molecule, the Potency entry in assay [8], in [13], in assay [9] and in assay [11] was “inactive” throughout.

Consider `CC(O)C(=O)[O][Hg][c]1ccccc1` (stereo not drawn), for which the Potency in assay [1] is 1380 nM (active); in assay [3], 1950 nM (active); in assay [4] it was 1230 nM (active); in assay [12] it was 2750 nM (active); in assay [7] it was 1230 nM (active); in [8], 1740 nM (active). Also, the Potency in assay [9] was 1.1 µM (active); in [10], 1370 nM (active); in assay [17] it was 486 nM (active); in [11], 2450 nM (active). For the same molecule, in assay [5], the Potency entry is “inactive”.

On to `CNC(=O)/C=C(\C)OP(=O)(OC)OC`, for which the Potency result in assay [1], in assay [2], in assay [19], in [16], in [18] and in [5] was “inactive” each time. The Potency result in assay [6], in assay [7], in assay [8], in assay [13], in assay [9] and in assay [10] was “inactive” each time. Besides, the Potency entry in assay [11] and in assay [14] was “inactive” in each case.

`CC[N+]1(CC)CCC(OC(=O)C(O)(c2ccccc2)c2ccccc2)C1` (stereo not drawn): the Potency entry in [1], in assay [3], in assay [16], in [4], in [12] and in [5] was “inactive” each time. Also, the Potency result in assay [6], in assay [8], in [13], in assay [9], in assay [11] and in assay [14] was “inactive” each time.
